# Records with an inconclusive call do not appear. A call without a number means that no potency is given here. Values without a mark were called inactive. Calls of active or inactive are those of the source. Calls follow the shape of the dose curve; as a rule, active = well fitted curve in the direction sought with a large enough effect; inconclusive = small, poorly fitted or top-dose-only effect, or another doubt; inactive = no such curve, though single readings can be large; an effect the other way counts as inactive or inconclusive.
# Experiments:
# [1] = P-glycoprotein substrates identified in KB-3-1 adenocarcinoma cell line, qHTS therapeutic library screen (AID 1346986); details: KB-3-1 parental cells viability, CellTiter-Glo, 72 h; series mostly up to 44.5 µM; also: nearly all actives have a fitted effect of over 60% in size;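 also: potency is for cytotoxicity meaning loss of cell viability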
# Method in brief: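 Resistance attributable to P-gp was assessed by comparing AC50 in KB-8-5-11 with parental KB-3-1 and by tariquidar reversal. Cells were exposed 72 h and viability read by CellTiter-Glo.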
# [2] = P-glycoprotein substrates identified in KB-8-5-11 adenocarcinoma cell line, qHTS therapeutic library screen (AID 1346987); details: KB-8-5-11 (P-gp overexpressing) viability, CellTiter-Glo, 72 h; series mostly up to 44.5 µM; also: nearly all actives have a fitted effect of over 65% in size
# Method in brief: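 KB-8-5-11, a colchicine-selected P-gp-overexpressing KB-3-1 subline, was grown without colchicine for the assay. Cells were seeded at 500 cells/well, dosed in concentration-response and incubated 72 h at 37 degree C, 5% CO2. Viability was read by CellTiter-Glo luminescence.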
# Potency is read from the fitted curve at half-maximal effect.
smiles,measurement,setting,value
COc1cc2ncnc(Nc3cccc(O)c3)c2cc1OC,Potency,[1],inactive
same,Potency,[2],inactive
CCOc1ccc(NC(=S)N2CCC(C(O)(c3ccccc3)c3ccccc3)CC2)cc1,Potency,[1],inactive
same,Potency,[2],inactive
CCOC(=O)c1cc(C#N)c(N2CCC(C(=O)NS(=O)(=O)Cc3ccccc3)CC2)nc1C,Potency,[1],inactive
same,Potency,[2],inactive
CC1CCC23COC(=O)C2=CC(O)CC3C1(C)CCC1=CC(O)OC1=O (configuration not stated),Potency,[1],inactive
same,Potency,[2],inactive
C[C@H](Nc1ncnc2nc[nH]c12)c1cc2ccc(F)cc2nc1-c1ccccn1,Potency,[1],inactive
same,Potency,[2],inactive
O=c1[nH]ccc2cc(OC3CCNCC3)ccc12,Potency,[1],inactive
same,Potency,[2],inactive
CC(C)(C)NC(=O)[C@@H](c1cccnc1)N(C(=O)c1ccco1)c1ccc(C(C)(C)C)cc1,Potency,[1],inactive
same,Potency,[2],inactive
CC12CCC3c4ccc(OC5OC(C(=O)O)C(O)C(O)C5O)cc4CCC3C1CCC2O (configuration not stated),Potency,[1],inactive
same,Potency,[2],inactive
CCOC(=O)C(CCc1ccccc1)NC1CSC(c2cccs2)CN(CC(=O)O)C1=O (configuration not stated),Potency,[1],inactive
same,Potency,[2],inactive
CC1=C2C[C@H]3O[C@@]3(C)CCC3O[C@@]3(C)C[C@@]2(O)OC1=O (some centres not stated),Potency,[1],inactive
same,Potency,[2],inactive
CC(C)(C)C(=O)CN1C(=O)[C@H](NC(=O)Nc2cccc(C(=O)O)c2)CN(C2CCCCC2)c2ccccc21,Potency,[1],inactive
same,Potency,[2],inactive
COc1cc2ncnc(Nc3cccc(Cl)c3F)c2cc1OC(=O)N1CCN(C)C[C@H]1C,Potency,[1],inactive
same,Potency,[2],inactive
O=C(O)Cc1cn(C2OCC(O)C(O)C2O[C@@H]2O[C@H](CO)[C@@H](O)[C@H](O)[C@H]2O)c2ccccc12 (some centres not stated),Potency,[1],inactive
same,Potency,[2],inactive
COC(=O)C1=CO[C@@H](O[C@@H]2O[C@H](CO)[C@@H](O)[C@H](O)[C@H]2O)[C@@H]2C(COC(C)=O)=C[C@H](O)[C@H]12,Potency,[1],inactive
same,Potency,[2],inactive
C[C@H](NC(c1cccc(C[P+](=O)O)c1)[C@H](C)O)c1ccc(Cl)c(Cl)c1 (some centres not stated),Potency,[1],inactive
same,Potency,[2],inactive
CC/C=C\CCO[C@@H]1O[C@H](CO[C@@H]2OC[C@H](O)[C@H](O)[C@H]2O)[C@@H](O)[C@H](O)[C@H]1O,Potency,[1],inactive
same,Potency,[2],inactive
COc1cc(/C=C/C=O)cc(OC)c1O[C@@H]1O[C@H](CO)[C@@H](O)[C@H](O)[C@H]1O,Potency,[1],inactive
same,Potency,[2],inactive
C/C1=C\CC[C@H](C)CCO[C@@H]2O[C@H](CO[C@@H]3OC[C@](O)(COC1=O)[C@H]3O)[C@@H](O)[C@H](O)[C@H]2O,Potency,[1],inactive
same,Potency,[2],inactive
CC(=O)c1ccc2c(c1)C(O)C(C(C)(C)O)O2 (configuration not stated),Potency,[1],inactive
same,Potency,[2],inactive
C=C(C)C(=O)O[C@H]1C[C@@](C)(O)C(=O)CC(O)/C(C)=C\[C@H]2OC(=O)C(=C)[C@H]12 (some centres not stated),Potency,[1],inactive
same,Potency,[2],inactive
COc1cc2c(c(OC)c1CC=C(C)C)C[C@H](c1ccc(O)cc1O)CO2,Potency,[1],inactive
same,Potency,[2],inactive
COc1cc(C(=O)OC[C@@]2(O)CO[C@@H](O[C@H]3[C@H](Oc4ccc(C(=O)O)cc4OC)O[C@H](CO)[C@@H](O)[C@@H]3O)[C@@H]2O)ccc1O,Potency,[1],inactive
same,Potency,[2],inactive
C[C@H](CCC(=O)O)[C@H]1CC[C@H]2[C@@H]3C[C@H](O)[C@@H]4C[C@H](O)CC[C@]4(C)[C@H]3CC[C@]12C,Potency,[1],inactive
same,Potency,[2],inactive
C=C1C(=O)OC2C1C(O)CC1(C)C(O)CCC(C=O)C21 (configuration not stated),Potency,[1],inactive
same,Potency,[2],inactive
CC1(c2nc3c(C(N)=O)cccc3[nH]2)CCCN1 (configuration not stated),Potency,[1],inactive
same,Potency,[2],inactive
CC1CCC2C(C)(C)[C@@H](O)CC[C@]2(C)C12Cc1c(O)cc3c(c1O2)CN(C(CCC(=O)O)C(=O)O)C3=O (some centres not stated),Potency,[1],inactive
same,Potency,[2],inactive
C=C(C(=O)O)[C@H]1C[C@]2(C)[C@@H](O)CC[C@]23O[C@H]1C[C@@H]3C,Potency,[1],inactive
same,Potency,[2],inactive
C[C@H]1CC[C@@H]2N(C1)C[C@@H]1[C@H]([C@@H](O)[C@H](O)[C@]3(O)[C@H]1C[C@@]14OC5(O)[C@@H](C[C@@H](O)[C@@H]31)[C@]4(C)CC[C@@H]5O)[C@]2(C)O,Potency,[1],inactive
same,Potency,[2],inactive
NC(=O)c1csc(C2OC(CO)C(O)C2O)n1 (configuration not stated),Potency,[1],inactive
same,Potency,[2],inactive
Nc1ncnc2c1ncn2CCNCCCCCO,Potency,[1],inactive
same,Potency,[2],inactive
CCCCNc1ncc2c(-c3ccc(CN4CCN(C)CC4)cc3)cn(C3CCC(O)CC3)c2n1 (configuration not stated),Potency,[1],0.517 µM (active)
same,Potency,[2],1.3 µM (active)
COc1c2c(c(C)c3c1C(=O)OC3)O[C@@]1(C)CC(O)C(C(C)(C)O)[C@](C)(CCC(=O)O)[C@H]1C2 (some centres not stated),Potency,[1],inactive
same,Potency,[2],inactive
Cn1c(=O)n(-c2ccc(C(C)(C)C#N)cc2)c2c3cc(C#Cc4cccnc4)ccc3ncc21,Potency,[1],0.126 µM (active)
same,Potency,[2],0.0893 µM (active)
C=C1C(=O)OC2CC(C)=C(C(C)CCCO)C(O)C12 (configuration not stated),Potency,[1],inactive
same,Potency,[2],inactive
O=C1NC(=O)C(c2cn(-c3ccccc3)nc2-c2ccc(F)cc2)N1 (configuration not stated),Potency,[1],inactive
same,Potency,[2],inactive
O=C1CCC(=O)N(O)CCCCCNC(=O)CCC(=O)N(O)CCOCCNC(=O)CCC(=O)N(O)CCCCCN1,Potency,[1],inactive
same,Potency,[2],inactive
CC(C)=CCC/C(C)=C/CO[C@@H]1O[C@H](CO)[C@@H](OC(=O)/C=C/c2ccc(O)cc2)[C@H](O[C@@H]2O[C@@H](C)[C@H](O)[C@@H](O)[C@H]2O)[C@H]1O,Potency,[1],inactive
same,Potency,[2],inactive
COC(=O)c1cc(OC)cc(OC)c1C(=O)c1c(OC)cc2c(c1O)C1CCCC(C)(O2)O1 (configuration not stated),Potency,[1],inactive
same,Potency,[2],inactive
CCC(O)(C(=O)OCc1ccccc1NC(=O)CCC(=O)O)C(C)O (configuration not stated),Potency,[1],inactive
same,Potency,[2],inactive
Cc1cc(=O)oc2c(C=O)c(O)ccc12,Potency,[1],inactive
same,Potency,[2],inactive
CC1(C=O)CC[C@]2(C(=O)O[C@@H]3O[C@H](CO)[C@@H](O)[C@H](O)[C@H]3O)CC[C@]3(C)C(=CCC4[C@@]5(C)C[C@H](O)[C@H](O[C@@H]6OC[C@@H](O)[C@H](O)[C@H]6O)[C@@](C)(CO)C5CC[C@]43C)C2C1 (some centres not stated),outcome,[1],inactive [at 9.29 µM]
same,outcome,[2],inactive [at 9.29 µM]
C=C1CC2C(C)(CCC(=O)O)C(C(C)(C)O)CCC2(C)C2C(=O)OC(C)(C(=O)OC)C(=O)C12C (configuration not stated),Potency,[1],inactive
same,Potency,[2],inactive
OC[C@H]1O[C@@H](Oc2cc(O)c3c(c2)O[C@@H](c2ccc(O)cc2)[C@H](O)C3)[C@H](O)[C@@H](O)[C@@H]1O,Potency,[1],inactive
same,Potency,[2],inactive
COc1ccc(N2CCOCC2)c2sc(NC(=O)N3CCC(C)(O)CC3)nc12,Potency,[1],inactive
same,Potency,[2],inactive
CC1(C)CC[C@]2(C(=O)O[C@@H]3O[C@H](CO)[C@@H](O)[C@H](O)[C@H]3O)CC[C@]3(C)C(=CCC4[C@@]5(C)C[C@@H](O)[C@H](O)[C@@](C)(CO)C5CC[C@]43C)C2[C@@H]1O (some centres not stated),Potency,[1],inactive
same,Potency,[2],inactive
C/C(=C\CCC(C)CCO)C(=O)OC1(C)CCC2C(C(=O)O)=COC(OC3OC(CO)C(O)C(O)C3O)C21 (configuration not stated),Potency,[1],inactive
same,Potency,[2],inactive
COc1ccc(C2(O)c3ccccc3NC(=O)C2O)cc1 (configuration not stated),Potency,[1],inactive
same,Potency,[2],inactive
CC(NC(=O)C(O)C(C)C)C(=O)NC1C(=O)N(C)CCc2ccccc21 (configuration not stated),Potency,[1],inactive
same,Potency,[2],inactive
C=CC1C(OC2OC(CO)C(O)C(O)C2O)OC=C(C(=O)OC)C1CC(=O)OCC1C(C)C(O)CC1C(CO)COC(=O)CC1C(C(=O)O)=COC(OC2OC(CO)C(O)C(O)C2O)/C1=C\C (configuration not stated),outcome,[1],inactive [at 9.29 µM]
same,"activity change, negative = cytotoxicity",[2],-0.744% [at 9.29 µM]
C/C1=C\CCC(C)CCO[C@@H]2O[C@H](CO[C@@H]3OC[C@H](O)[C@H](O)[C@H]3OC1=O)[C@@H](O)[C@H](O)[C@H]2O (some centres not stated),Potency,[1],inactive
same,Potency,[2],inactive
CCCCNc1ncc2c(-c3ccc(F)cc3)nn(CC3CCC(N)CC3)c2n1 (configuration not stated),Potency,[1],2 µM (active)
same,Potency,[2],1.78 µM (active)
Cc1ccc(-c2c(C(=O)CF)n(CCCO)c3ncnc(N)c23)cc1,Potency,[2],inactive
Cc1cn(C2C=CC(CO)O2)c(=O)[nH]c1=O (configuration not stated),Potency,[2],inactive
C=C1CCC2C(C)(C)C(O)CCC2(C)C1CCC(C)CCOC(C)=O (configuration not stated),Potency,[2],inactive
CC/C=C\C/C=C\C/C=C\CCCCCCCC(=O)OCC(O)COC1OC(CO)C(O)C(O)C1O (configuration not stated),Potency,[1],inactive
same,Potency,[2],inactive
COC1C(CO)OC(n2cnc3c(=O)[nH]cnc32)C1O (configuration not stated),Potency,[2],inactive
CS(=O)(=O)N1CCC(NC(=O)c2[nH]ncc2NC(=O)c2c(Cl)cccc2Cl)CC1,Potency,[2],9.2 µM (active)
COc1ccc(-c2c(-c3cc(C(=O)O)ccn3)ncn2C)cc1,Potency,[2],inactive
COc1ccc(C(=O)Nc2ncc(-c3ccc(C(=O)O)cc3)s2)cc1,Potency,[2],2.91 µM (active)
COc1cc(Nc2nc3c(s2)CCCC3c2ccc(F)cc2)ccc1-n1cnc(C)c1 (configuration not stated),Potency,[2],20.6 µM (active)

# Reference: PubChem BioAssay (NCATS)
